Assay outcomes from PubChem.
FLuc counter: qHTS profiling assay for firefly luciferase inhibitor/activator using purifed enzyme and Km concentrations of substrates (counterscreen for miR-21 project). Potency, µM (series often up to 57.5 µM), usual class: inhibitors. 360,000 compounds, 6.9% hits. purified FLuc, Km substrates, luminescence inhibition; also: nearly all actives have a fitted effect of over 55% in size
Target sequence (P08659 whole entry, looked up): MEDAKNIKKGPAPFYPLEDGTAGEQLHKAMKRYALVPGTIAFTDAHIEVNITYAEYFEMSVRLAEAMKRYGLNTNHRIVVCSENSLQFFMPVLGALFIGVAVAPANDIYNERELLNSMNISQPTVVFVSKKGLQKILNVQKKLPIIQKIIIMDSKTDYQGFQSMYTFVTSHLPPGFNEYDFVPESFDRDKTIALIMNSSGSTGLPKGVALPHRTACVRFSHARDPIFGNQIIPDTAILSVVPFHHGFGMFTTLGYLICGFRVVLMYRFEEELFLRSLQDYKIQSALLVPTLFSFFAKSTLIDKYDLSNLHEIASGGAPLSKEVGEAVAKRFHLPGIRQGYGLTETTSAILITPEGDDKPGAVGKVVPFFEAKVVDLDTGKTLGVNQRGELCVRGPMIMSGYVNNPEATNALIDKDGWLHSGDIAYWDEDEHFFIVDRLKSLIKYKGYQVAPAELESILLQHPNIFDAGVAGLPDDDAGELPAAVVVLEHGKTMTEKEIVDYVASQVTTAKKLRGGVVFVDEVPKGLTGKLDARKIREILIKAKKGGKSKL
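Biochemical qHTS of compounds, final roughly 60 µM downward over six points, against 10 nM purified firefly luciferase using Km concentrations of substrates (10 uM D-luciferin, 10 uM ATP) in Tris acetate pH 7.5 buffer; luminescence output.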
ELG1 genotox: qHTS screen for small molecules that induce genotoxicity in human embryonic kidney (HEK293T) cells expressing luciferase-tagged ELG1; AID 504466, 2011; Potency, µM (series often up to 46 µM), actives largely listed as activators; HEK293T ELG1-luciferase reporter, luminescence, 16 h; 330,000 compounds, 1.3% hits; also: nearly all actives have a fitted effect of over 60% in size
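Cells (2,000/well) expressing the ELG1-luciferase fusion are dosed by pin tool and kept 16 hr at 37 °C, 5% CO2. Signal comes from ONE-Glo luciferase reagent after 30 min at room temperature.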
NPC1 prom act: qHTS Assay for NPC1 Promoter Activators. Potency, µM (top dose mostly 9.22 µM), most hits filed as activators. 320,000 compounds, 2.4% hits. Huh7 NPC1 promoter luciferase reporter, 24 h; also: nearly all actives have a fitted effect of over 60% in size
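Stable NPC1-promoter luciferase Huh7 line; cpd (DMSO) 24 h, 37 °C, 5% CO2; Amplite luciferase reagent 10 min RT; luminescence readout. qHTS format.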
SMN2 splice up: qHTS Assay for Enhancers of SMN2 Splice Variant Expression | 210,000 compounds, 2.8% hits | AID 1458, 2008 | Potency, µM (titrated, usually from 46.1 µM), actives largely listed as activators | HEK293 SMN2-luciferase splicing reporter, luminescence, 30-36 h; also: nearly all actives have a fitted effect of over 55% in size
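qHTS luciferase splicing reporter: luminescence rises when SMN2 exon 7 is included in transfected HEK293 cells. Compound exposure lasted 30-36 h at 37C, with 4.5 mM final sodium butyrate as control, followed by a ONE-Glo read.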
Rab9 promoter act: qHTS Assay for Rab9 Promoter Activators | AID 485297, 2010 | Huh7 Rab9 promoter-luciferase reporter, luminescence, 24 h | Potency, µM (titrated, usually from 9.22 µM), hits mostly activators | 320,000 compounds, 2.8% hits; also: nearly all actives have a fitted effect of over 60% in size
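Cell-based reporter: Huh7 stable for Rab9 promoter-driven luciferase, plated in reduced-serum medium with 10% FBS at 1500 cells/well, compound-treated 24 h at 37 °C, luminescence read after 10 min reagent.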
Each line names hits and unclear results; the compound was inactive in the other large screens. Most compounds without a hit are left out; they make up all but 7.5% or so of the library. Calls follow the shape of the dose curve; as a rule, active = well fitted curve in the direction sought with a large enough effect; inconclusive = small, poorly fitted or top-dose-only effect, or another doubt; inactive = no such curve, though single readings can be large; an effect the other way counts as inactive or inconclusive.

CCCCOC(=O)Nc1ccc(C(N)=O)cc1	FLuc counter 15µM, ELG1 genotox 23µM, NPC1 prom act inconclusive, SMN2 splice up inconclusive, Rab9 promoter act inconclusive
CSc1ccc(C2Nc3cccc4cccc(c34)N2)cc1	FLuc counter 21.3µM, NPC1 prom act inconclusive (no result: SMN2 splice up)
Cc1ccc(Cl)cc1NS(=O)(=O)c1cc2[nH]c(=O)c(=O)[nH]c2cc1C	none (no result: SMN2 splice up)
Nc1ccc2nc(SCc3ccc([N+](=O)[O-])cc3)sc2c1	FLuc counter 21.3µM
O=C1/C(=C/c2cccs2)COc2ccccc21	FLuc counter 1.3µM, ELG1 genotox inconclusive
CCCCc1ccc(C(=O)Nc2ccc3nc(N4CCN(CC)CC4)cc(C)c3c2)cc1	FLuc counter inconclusive (no result: ELG1 genotox, NPC1 prom act, Rab9 promoter act)
CC1=NN(c2ccc(C)cc2)C(=O)/C1=C\C=C\c1ccccc1	FLuc counter inconclusive
O=C(O)c1ccc(NS(=O)(=O)c2cccc3cccnc23)cc1	none
CCCc1cc(C(=O)Nc2ccc(C)cc2)no1	FLuc counter 3.4µM, ELG1 genotox inconclusive, NPC1 prom act inconclusive, Rab9 promoter act 4.5µM
Cc1nnc(SCC(=O)NC(=O)Nc2ccc3c(c2)OCCO3)n1N	FLuc counter 17µM, NPC1 prom act inconclusive, Rab9 promoter act 1.8µM (no result: SMN2 splice up)
COc1ccc(/C(N)=N/OC(=O)C2CCCCC2)cc1OC	FLuc counter inconclusive, NPC1 prom act inconclusive, Rab9 promoter act inconclusive (no result: SMN2 splice up)
Cc1cccc(CCN=c2c([N+](=O)[O-])nn(-c3ccccc3)n2O)c1	none
CCn1c(SCC(=O)c2cc(C)n(CC3CCCO3)c2C)nc2ccccc21 (configuration not stated)	FLuc counter 27µM, Rab9 promoter act inconclusive
CCN(CC)S(=O)(=O)c1ccc2c(c1)nc(SC(C)C(N)=O)n2-c1ccc(OC)cc1 (configuration not stated)	none
Cc1ccc(C(=O)Nc2nc(-c3ccc(F)cc3)cs2)o1	FLuc counter 30.1µM (no result: SMN2 splice up)
Cc1ccc(N=Nc2ccc(O)c3ncccc23)cc1C	FLuc counter 10.7µM (no result: SMN2 splice up)
O=C1Nc2ccccc2N(O)N1c1cc(-c2ccc(Cl)cc2)[nH]n1	FLuc counter 8.5µM
COc1ccccc1-c1noc(-c2ccccc2C(=O)Nc2ccccc2)n1	FLuc counter 11µM
Cc1ccc(NC(=O)Cn2c(=O)n(CCc3ccccc3)c(=O)c3c4c(sc32)CCCC4)cc1C	none (no result: ELG1 genotox, NPC1 prom act, Rab9 promoter act)
O=C(Nc1cccc([N+](=O)[O-])c1)c1ccc2ccccc2c1O	FLuc counter 0.67µM, NPC1 prom act inconclusive, Rab9 promoter act inconclusive (no result: SMN2 splice up)
O=C(c1ccccc1)N1N=C(C(F)(F)F)CC1(O)c1ccccc1O (configuration not stated)	none (no result: SMN2 splice up)
Cc1cccc(NC(=O)Nc2ccccc2[N+](=O)[O-])n1	none (no result: SMN2 splice up)
CC(=O)NC(=S)Nc1sc2c(c1C(N)=O)CCC(C)C2 (configuration not stated)	FLuc counter 9.5µM, ELG1 genotox inconclusive, NPC1 prom act 2.8µM, Rab9 promoter act 1.6µM (no result: SMN2 splice up)
COc1ccc(Br)c(-c2nnc(CS(=O)(=O)c3ccccc3)o2)c1	FLuc counter 19µM, ELG1 genotox inconclusive, NPC1 prom act inconclusive, Rab9 promoter act 2.8µM (no result: SMN2 splice up)
C/C(=N\NC(=O)c1cccc(C)c1)c1cccc(NC(=O)c2ccco2)c1	FLuc counter 15µM
Cc1ccc(C(=O)Nc2cccc(C(=O)NCc3ccccc3)c2)cc1	FLuc counter 8.5µM
Cc1cccc(C(=O)O/N=C(\N)c2cccc([N+](=O)[O-])c2)c1	FLuc counter 1.3µM, ELG1 genotox inconclusive, NPC1 prom act inconclusive
Cc1cccc2nc(CSc3nc4ccccc4[nH]3)cn12	FLuc counter inconclusive
N/C(=N\OC(=O)CCCN1C(=O)c2ccccc2C1=O)c1ccc(Cl)cc1	none
CC1CN(C2=CC(=O)CCC2)CC(C)O1 (configuration not stated)	none
C=CCn1c(C)cc(C(=O)COC(=O)c2cncc(Br)c2)c1C	FLuc counter 1.9µM, Rab9 promoter act inconclusive (no result: SMN2 splice up)
CC(=O)CSc1ncnc2c1oc1ccccc12	FLuc counter inconclusive, ELG1 genotox inconclusive
CCSc1nsc(NC(=O)Nc2cccc(F)c2)n1	FLuc counter 19µM (no result: SMN2 splice up)
COc1cccc(OCCSc2nc(N)cc(N)n2)c1	FLuc counter 24µM, ELG1 genotox inconclusive, NPC1 prom act inconclusive, Rab9 promoter act inconclusive
COC(=O)c1cc(Cl)c(NC(=O)/C=C/c2ccc(OC)cc2)cc1OC	none
O=C(N/N=C/c1cccnc1)c1ccccc1Br	none (no result: SMN2 splice up)
